A selection: hits, their analogues and other compounds. The true share with any hit is near 3.7%.
CHT block: inhibits the human high affinity choline transporter. Q9GZV3. CHT-expressing cells, membrane potential dye, choline response; active compounds read low. B-score at 10 µM. hit rate 0.86% among 310,000;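 active = B-score over 3 SD under the library average, and starting fluorescence ratio not unusually high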;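 note: choline stimulus applied at its EC90 after an EC20 pre-addition; B-score computed on integrated fluorescence ratio after choline addition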
Target sequence (Q9GZV3 whole entry, looked up): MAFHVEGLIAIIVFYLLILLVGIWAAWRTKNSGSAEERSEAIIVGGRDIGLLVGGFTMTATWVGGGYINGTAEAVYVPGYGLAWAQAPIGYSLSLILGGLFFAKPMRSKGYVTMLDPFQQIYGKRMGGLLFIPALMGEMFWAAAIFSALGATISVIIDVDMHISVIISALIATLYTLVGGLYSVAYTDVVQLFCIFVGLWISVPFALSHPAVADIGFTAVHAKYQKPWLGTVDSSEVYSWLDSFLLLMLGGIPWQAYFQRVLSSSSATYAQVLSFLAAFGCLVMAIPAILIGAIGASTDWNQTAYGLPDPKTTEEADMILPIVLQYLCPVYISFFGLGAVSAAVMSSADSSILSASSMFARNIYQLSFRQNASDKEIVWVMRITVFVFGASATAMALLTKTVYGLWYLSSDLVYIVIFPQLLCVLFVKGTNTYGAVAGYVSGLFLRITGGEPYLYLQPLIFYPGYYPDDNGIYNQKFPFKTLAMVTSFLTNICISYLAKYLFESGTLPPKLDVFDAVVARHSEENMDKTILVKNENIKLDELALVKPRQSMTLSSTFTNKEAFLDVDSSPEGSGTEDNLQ
GPR7 antagonist: human neuropeptides B/W receptor 1 antagonism | P48145 | GPR7-expressing cells, fluorescence antagonist assay | inhibition, % at 4.4 µM | hit rate 1.1% among 290,000 | AID 1861; in the data active = inhibition above about 16%, passing the limit was not always enough;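 note: cells stimulated with the agonist NPW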
Kir21 inh: inhibitors of mouse Kir2.1 inward-rectifier potassium channel. hit rate 0.85% among 310,000. HEK293-Kir2.1, FluxOR thallium flux fluorescence; active compounds read low. P35561. B-score at 10 µM;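 active = fluorescence ratio B-score at or below minus 3 SD of library scores, with starting-brightness B-score within 2 SD, cut at about -4.2 in these data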;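 note: channel flux triggered by added potassium and thallium sulfate stimulus; B-score of peak minus minimum fluorescence over baseline after thallium stimulus; more negative B-score means stronger Kir2.1 block with less thallium influx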
CHT PAM: human CHT allosteric activation | B-score at 10 µM | hit rate 0.49% among 310,000 | Q9GZV3 | CHT-expressing cells, membrane potential dye, choline EC20; active compounds read high; LV-AA mutant CHT in HEK293 cells;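 active = initial fluorescence not abnormally high and integrated response B-score, plate-corrected, over 3 SD above library mean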
TMEM16A act: activators or potentiators of mouse TMEM16A chloride channel; Q8BHY3; HEK293 TMEM16A/YFP-H148Q/I152L, iodide quench fluorescence; active compounds read low; B-score at 10 µM; hit rate 0.3% among 340,000;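 active = fluorescence-ratio B-score plate-corrected deviation score at least 3 library SD below zero, with starting fluorescence score within 5 deviations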;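 note: channel opened by trigger with iodide after compound preincubation; score built on the fluorescence ratio of max minus min over baseline; more negative score means more quench and so TMEM16A activation or potentiation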
TMEM16A inh: blocks the mouse calcium-activated chloride channel TMEM16A. Q8BHY3. HEK293 TMEM16A/YFP iodide influx fluorescence, ionomycin. normalized B-score (activity score, 25-100; higher = stronger inhibition) at 10 µM. hit rate 1.2% among 310,000;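 active = ratio plate-corrected score three or more library SD toward inhibition, starting fluorescence score within five deviations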;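 note: score derived from kinetic fluorescence span divided by baseline fluorescence per well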
Of the large screens only hits and unclear results are named; the others gave an inactive call.

CNC(=S)N(CCc1c(C)[nH]c2ccc(Cl)cc12)Cc1cccs1	none (no result: TMEM16A act)
COc1ccc(COC(=O)c2ccc(Br)c(S(=O)(=O)N3CCOCC3)c2)cc1F	none (no result: GPR7 antagonist)
C#Cc1cccc(C(=O)N2CCCC(C(=O)c3ccc(OC)cc3C)C2)c1 (stereo not drawn)	Kir21 inh -4.3
N#CC(C#N)=Cc1cccn1-c1ccc(S(N)(=O)=O)cc1	TMEM16A act -6.1
CCC(C(=O)OCC(=O)Nc1ccc(OC)cc1OC)c1ccccc1 (stereo not drawn)	none
CCOc1cc(CNCCCN2CCOCC2)cc(Br)c1OCc1ccccc1Cl	GPR7 antagonist 39, Kir21 inh -6.3
O=C(NNc1ccccc1)c1ccc(Cl)c(Cl)c1	none (no result: CHT block, GPR7 antagonist, Kir21 inh, CHT PAM, TMEM16A inh)
COc1ccc(CCNC(=O)Cn2nc(C)c3c(C)n(-c4ccccc4)nc3c2=O)c(OC)c1	TMEM16A act -7.9
CC1Cc2cc(S(=O)(=O)NCCc3ccccc3)ccc2N1C(=O)C1CC1 (stereo not drawn)	none
CCOc1cc(C(c2c(C)[nH][nH]c2=O)c2c(C)[nH][nH]c2=O)ccc1OCc1ccc([N+](=O)[O-])cc1	Kir21 inh -5.7
O=C(Cn1c(CO)nc2ccccc21)Nc1ccccc1Cl	Kir21 inh -9.4
COc1cccc(CNCc2cc(OC)cc(OC)c2)c1	none
Cc1cccn2c(CN3CCSCC3)c(C(=O)N3CCOCC3)nc12	none
O=S(=O)(NC1CCN(Cc2ccccc2)CC1)c1cccc(S(=O)(=O)N2CCOCC2)c1	none
CCC(C)(C)c1ccc(OCCCC[n+]2ccccc2)c(C(C)(C)CC)c1	none
COc1ccccc1NC(=O)c1cccc2c(Br)cccc12	none
CCCNS(=O)(=O)c1ccc(OC)c(Cl)c1Cl	none
CCCc1cc(=O)oc2cc(C)cc(OC(C)C(=O)NCCCN3CCOCC3)c12 (stereo not drawn)	none
CCSC1(SCC)N=C(N)C2(C#N)C(c3ccc(F)cc3)C12C#N (stereo not drawn)	Kir21 inh -4.7
Cc1ccnc(NC(=O)COc2ccc(Cl)cc2)n1	GPR7 antagonist 19
CCCCCCCCCCn1ccc(=N)cc1	GPR7 antagonist 23
Cc1ccc(S(=O)(=O)C(C#N)c2nc3ccccc3nc2N2CCN(C)CC2)cc1 (stereo not drawn)	none
COCCNC(=O)CN(c1cc(C(F)(F)F)ccc1Cl)S(C)(=O)=O	GPR7 antagonist 19.4
Cc1ccc(CCNC(=O)C(C)n2nc(C)c3c(C)n(-c4ccccc4)nc3c2=O)cc1 (stereo not drawn)	none
CCCCn1ccnc1C(=O)c1cccc(S(=O)(=O)N2CC(C)CC(C)C2)c1 (stereo not drawn)	TMEM16A inh 100
S=C(NCC1CCCO1)Nc1cccc2ccccc12 (stereo not drawn)	none
Cc1ccc(Cl)cc1N1CCN(C(=O)CSc2nnc3n2C(C)(C)Cc2ccccc2-3)CC1	TMEM16A inh 100
CCc1ccccc1N(CC(=O)NC1CCCCC1)C(=O)CCC(=O)Nc1ccccn1	TMEM16A act -5.8
CC1CN(S(=O)(=O)c2ccc(C(=O)Nc3nnc(-c4ccccn4)o3)cc2)CC(C)O1 (stereo not drawn)	none
CCOc1ccccc1NC(=O)NC1CCN(CC(=O)Nc2ccc3c(c2)OCCO3)CC1	none
O=C(O)CSc1nnc(Cn2c(=O)sc3ccccc32)n1-c1cccc(Cl)c1	none
COc1cc(/C=C2/SC(=S)N(CC(=O)O)C2=O)ccc1OC(=O)c1ccco1	TMEM16A act -5.3
Cc1cc(C)c(O)c(-c2cc(C(=O)Nc3ccc(S(=O)(=O)N4CCOCC4)cc3)[nH]n2)c1	TMEM16A inh 25
COc1cc(CNCCNC(=O)c2nonc2N)ccc1OCc1ccc(Cl)cc1	Kir21 inh -6.65
COc1ccc(OCCC(=O)OCC(=O)NCCC2=CCCCC2)cc1	TMEM16A act -34
CCOC(=O)c1sc(NNC(=O)c2ccc(C)cc2)nc1C	none
COc1ccccc1-c1ccc(SCc2ccccc2F)nn1	TMEM16A inh 25
O=C(O)c1cc(-c2ccc(-c3c(-c4ccc5c(c4)OCO5)noc3-c3ccsc3)cc2)nc2ccccc12	TMEM16A inh 100
Cc1[nH]c2c(ccc3cccnc32)c1C	none
O=C(Nc1ccccc1N1CCCC1)c1ccccc1F	none
CC(=O)Nc1ccc(SCC(=O)c2c(N)n(Cc3ccccc3)c(=O)n(C)c2=O)cc1	none
CO/N=C/c1ccc(N2CCN(C(=O)c3ccc(F)cc3)CC2)c([N+](=O)[O-])c1	TMEM16A inh 100
ON1C(c2ccc(Cl)cc2Cl)N(O)[C@H]2CCCC[C@H]21 (stereo partly drawn)	TMEM16A inh 100
C=CCn1c(=O)/c(=C/c2ccsc2)s/c1=C(\C#N)C(=O)NCCN1CCOCC1	none (no result: CHT block, GPR7 antagonist, Kir21 inh, CHT PAM, TMEM16A inh)
CCCN(CCC)C(=O)CC(c1ccccc1)C1CCOC(C)(C)C1 (stereo not drawn)	none
CNCc1ccccc1Sc1cccc2ccccc12	Kir21 inh -15
N/C(=N\OS(=O)(=O)c1ccc2ccccc2c1)c1ccccn1	TMEM16A act -26 (no result: CHT block, Kir21 inh, CHT PAM, TMEM16A inh)
CCCCn1ccnc1C(=O)c1cc(S(=O)(=O)N2CCOCC2)ccc1C	none
CNc1nc2c(C)cccn2c(=O)c1C=NCc1ccccc1	none
O=C(O)c1cccc(N/N=C(\N=Nc2ccccc2)c2ccccc2)c1	CHT block -6.4 (no result: GPR7 antagonist)
O=C(CCC(=O)N1CCOc2ccc(Cl)cc21)NCCCN1CCC(Cc2ccccc2)CC1	Kir21 inh -6.64
O=C(COC(=O)c1cc(S(=O)(=O)N2CCCC2)ccc1O)Nc1ccc(SC(F)F)cc1	TMEM16A act -26 (no result: CHT block, GPR7 antagonist, Kir21 inh, CHT PAM, TMEM16A inh)
CCOC(=O)C1=C(COC(=O)CCOc2ccc(C)cc2)NC(=O)NC1C (stereo not drawn)	none (no result: GPR7 antagonist)
COc1ccccc1CN(C)C(=O)c1sccc1-c1ccccc1	Kir21 inh -5.42
CCN(CC)CCCNC(=O)c1cc(-c2ccc(O)cc2)on1	none
COc1ccc(NC(=O)/C(C#N)=C/c2ccc(OCCN3CCOCC3)c(OC)c2)c(OC)c1	none
Cc1ccc(S(=O)(=O)N2CCN(c3nc(C)nc4sc(C)c(C)c34)CC2)cc1	GPR7 antagonist 14 (no result: CHT block, CHT PAM, TMEM16A act, TMEM16A inh)
Cc1ccc(NS(=O)(=O)c2ccc(NC(=O)CSc3ccc(Cl)cc3)cc2)c(C)c1	TMEM16A inh 25
S=c1[nH]nc(-c2ccccc2Cl)n1Cc1ccccc1	none
CCOC(=O)c1nc(N2CCN(C(=O)OCC)CC2)c2c3c(sc2n1)CCCC3	CHT block -5.9
COc1cccc(CNC(=O)c2ccc(C3SCCS3)cc2)c1	none
Cc1ccc(Cl)cc1NC(=O)CSc1sc2c(O)cc(=O)[nH]c2c1C#N	TMEM16A act -4.9
COCCNC(=O)c1cc(S(=O)(=O)N2CCOCC2)ccc1SCc1cccc(OC)c1OC	none
O=C(Nc1cc2cccc([N+](=O)[O-])c2oc1=O)c1cccs1	none
CCN(CC)c1ccc([C@H]2[C@@H]3CCCC[C@]3(O)CCN2CC(=O)NCc2ccco2)cc1	none
CCN(CCNCC(O)COCc1ccc(Cl)cc1)c1cccc(C)c1 (stereo not drawn)	Kir21 inh -7.5
NC(=O)NC(CC(=O)NNC(=O)c1cccs1)c1ccc(Cl)cc1 (stereo not drawn)	none (no result: CHT block, GPR7 antagonist, Kir21 inh, CHT PAM, TMEM16A inh)

From PubChem
